# Read-outs that look alike come from different tables or passages of the source.
# What was measured:
# STK36 = conditions: concentration: 1 μM,replicates: in singlicate; n = 1
# STK39 = conditions: concentration: 1 μM,replicates: in singlicate; n = 1
# SYK = conditions: concentration: 1 μM,replicates: in singlicate; n = 1
# SgK110 = conditions: concentration: 1 μM,replicates: in singlicate; n = 1
# TAK1 = tested on: T1, TAK1; conditions: concentration: 1 μM,replicates: in singlicate; n = 1
# T1 construct: gene MAP3K7
# TAOK1 = conditions: concentration: 1 μM,replicates: in singlicate; n = 1
# TAOK2 = conditions: concentration: 1 μM,replicates: in singlicate; n = 1
# TAOK3 = conditions: concentration: 1 μM,replicates: in singlicate; n = 1
# TBK1 = conditions: concentration: 1 μM,replicates: in singlicate; n = 1
# TEC = conditions: concentration: 1 μM,replicates: in singlicate; n = 1
# TESK1 = conditions: concentration: 1 μM,replicates: in singlicate; n = 1
# TGFBR1 = conditions: n = 1
# TGFBR2 = conditions: concentration: 1 μM,replicates: in singlicate; n = 1
# TIE1 = conditions: concentration: 1 μM,replicates: in singlicate; n = 1
# TIE2 = tested on: T2, TIE2; conditions: concentration: 1 μM,replicates: in singlicate; n = 1
# T2 construct: gene TEK
# TLK1 = conditions: concentration: 1 μM,replicates: in singlicate; n = 1
# TLK2 = conditions: concentration: 1 μM,replicates: in singlicate; n = 1
# TNIK = conditions: concentration: 1 μM,replicates: in singlicate; n = 1
# TNK1 = conditions: concentration: 1 μM,replicates: in singlicate; n = 1
# TNK2 = conditions: concentration: 1 μM,replicates: in singlicate; n = 1
# [1] = concentration: 1 μM,replicates: in singlicate
# 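Further: KINOMEscan kinase panel screen.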
structure (smiles),measurement,setting,value
Cc1cc2cn[nH]c2cc1-c1cccc2c(N)c(C(N)=O)nnc12,%Inh,STK36,0%
same,%Inh,STK39,47%
same,%Inh,SYK,20%
same,%Inh,SgK110,0%
same,%Inh,TAK1,69%
same,%Inh,TAOK1,83%
same,%Inh,TAOK2,37%
same,%Inh,TAOK3,39%
same,%Inh,TBK1,47%
same,%Inh,TEC,94.9%
same,%Inh,TESK1,9%
same,%Inh,TGFBR1; [1],12%
same,%Inh,TGFBR2,80%
same,%Inh,TIE1,2%
same,%Inh,TIE2,31%
same,%Inh,TLK1,25%
same,%Inh,TLK2,12%
same,%Inh,TNIK,0%
same,%Inh,TNK1,36%
same,%Inh,TNK2,94.2%
Cc1ccc(-n2nc(C(C)(C)C)cc2NC(=O)Nc2ccc(OCCN3CCOCC3)c3ccccc23)cc1 [GW839464],%Inh,STK36,0%
same,%Inh,STK39,0%
same,%Inh,SYK,9%
same,%Inh,SgK110,22%
same,%Inh,TAK1,76%
same,%Inh,TAOK1,0%
same,%Inh,TAOK2,1%
same,%Inh,TAOK3,0%
same,%Inh,TBK1,31%
same,%Inh,TEC,34%
same,%Inh,TESK1,28%
same,%Inh,TGFBR1; [1],0%
same,%Inh,TGFBR2,13%
same,%Inh,TLK1,3%
same,%Inh,TLK2,5%
same,%Inh,TNIK,92%
same,%Inh,TNK1,22%
same,%Inh,TNK2,31%
Cc1ccc2c(-c3ccncc3)c(-c3ccc(F)cc3)nn2c1.Cl [GW461484],%Inh,STK36,53%
same,%Inh,STK39,21%
same,%Inh,SYK,26%
same,%Inh,SgK110,0%
same,%Inh,TAK1,70%
same,%Inh,TAOK1,0%
same,%Inh,TAOK2,0%
same,%Inh,TAOK3,0%
same,%Inh,TBK1,21%
same,%Inh,TEC,0%
same,%Inh,TESK1,5%
same,%Inh,TGFBR1; [1],53%
same,%Inh,TGFBR2,2%
same,%Inh,TIE1,0%
same,%Inh,TIE2,0%
same,%Inh,TLK1,0%
same,%Inh,TLK2,0%
same,%Inh,TNIK,66%
same,%Inh,TNK1,15%
same,%Inh,TNK2,0%
CN(C)CC(O)COc1ccc(Nc2nccc(-c3cnn4nc(N5CCOCC5)ccc34)n2)cc1 (stereo not drawn) [GW767488],%Inh,STK36,56%
same,%Inh,STK39,79%
same,%Inh,SYK,4%
same,%Inh,SgK110,0%
same,%Inh,TAK1,63%
same,%Inh,TAOK1,59%
same,%Inh,TAOK2,34%
same,%Inh,TAOK3,37%
same,%Inh,TBK1,58%
same,%Inh,TEC,7%
same,%Inh,TESK1,10%
same,%Inh,TGFBR1; [1],8%
same,%Inh,TGFBR2,78%
same,%Inh,TIE1,41%
same,%Inh,TIE2,27%
same,%Inh,TLK1,51%
same,%Inh,TLK2,50%
same,%Inh,TNIK,1%
same,%Inh,TNK1,0%
same,%Inh,TNK2,0%
CN(C)CCOc1ccc(-c2cc(-c3c[nH]nc3-c3ccccn3)ccn2)cc1 [GW835314],%Inh,STK36,47%
same,%Inh,STK39,0%
same,%Inh,SYK,26%
same,%Inh,SgK110,0%
same,%Inh,TAK1,26%
same,%Inh,TAOK1,23%
same,%Inh,TAOK2,0%
same,%Inh,TAOK3,0%
same,%Inh,TBK1,18%
same,%Inh,TEC,13%
same,%Inh,TESK1,15%
same,%Inh,TGFBR1; 1 µM,99%
same,%Inh,TGFBR2,96.6%
same,%Inh,TIE1,0%
same,%Inh,TIE2,14%
same,%Inh,TLK1,26%
same,%Inh,TLK2,0%
same,%Inh,TNIK,82%
same,%Inh,TNK1,41%
same,%Inh,TNK2,58%
Cc1occc1-c1nc(N)c(OC[C@@H](N)Cc2c[nH]c3ccccc23)cc1-c1cc2c(C)n[nH]c2cn1 [GSK1660450],%Inh,STK36,67%
same,%Inh,STK39,4%
same,%Inh,SYK,0%
same,%Inh,SgK110,0%
same,%Inh,TAK1,97.2%
same,%Inh,TAOK1,99.6%
same,%Inh,TAOK2,89%
same,%Inh,TAOK3,99.6%
same,%Inh,TBK1,6%
same,%Inh,TEC,0%
same,%Inh,TESK1,10%
same,%Inh,TGFBR1; [1],0%
same,%Inh,TGFBR2,0%
same,%Inh,TIE1,28%
same,%Inh,TIE2,2%
same,%Inh,TLK1,0%
same,%Inh,TLK2,0%
same,%Inh,TNIK,95.7%
same,%Inh,TNK1,27%
same,%Inh,TNK2,10%
CNC(=O)c1ccccc1Sc1ccc2c(/C=C/c3ccccn3)n[nH]c2c1,%Inh,STK36,24%
same,%Inh,STK39,0%
same,%Inh,SYK,5%
same,%Inh,SgK110,0%
same,%Inh,TAK1,15%
same,%Inh,TAOK1,0%
same,%Inh,TAOK2,0%
same,%Inh,TAOK3,0%
same,%Inh,TBK1,36%
same,%Inh,TEC,0%
same,%Inh,TESK1,15%
same,%Inh,TGFBR1; [1],11%
same,%Inh,TGFBR2,0%
same,%Inh,TIE2,53%
same,%Inh,TLK1,0%
same,%Inh,TLK2,0%
same,%Inh,TNIK,49%
same,%Inh,TNK1,64%
same,%Inh,TNK2,0%
Cl.Cl.Nc1nc(-c2ccc3c(N)n[nH]c3c2)cc(N2CCCC(NC(=O)c3ccccc3)C2)n1 (stereo not drawn) [GSK2286775],%Inh,STK36,0%
same,%Inh,STK39,0%
same,%Inh,SYK,0%
same,%Inh,SgK110,0%
same,%Inh,TAK1,0%
same,%Inh,TAOK1,0%
same,%Inh,TAOK2,0%
same,%Inh,TAOK3,0%
same,%Inh,TBK1,76%
same,%Inh,TEC,6%
same,%Inh,TESK1,98.1%
same,%Inh,TGFBR1; [1],13%
same,%Inh,TGFBR2,0%
same,%Inh,TIE1,0%
same,%Inh,TIE2,0%
same,%Inh,TLK1,18%
same,%Inh,TLK2,16%
same,%Inh,TNIK,0%
same,%Inh,TNK1,8%
same,%Inh,TNK2,14%
O=C(NCCCN1CCOC1=O)c1cnc(NCc2cc(Cl)ccc2Cl)nc1NC1CCCC1,%Inh,STK36,10%
same,%Inh,STK39,0%
same,%Inh,SYK,15%
same,%Inh,SgK110,0%
same,%Inh,TAK1,0%
same,%Inh,TAOK1,0%
same,%Inh,TAOK2,10%
same,%Inh,TAOK3,0%
same,%Inh,TBK1,24%
same,%Inh,TEC,18%
same,%Inh,TESK1,23%
same,%Inh,TGFBR1; [1],10%
same,%Inh,TGFBR2,26%
same,%Inh,TIE1,0%
same,%Inh,TIE2,0%
same,%Inh,TLK1,10%
same,%Inh,TLK2,2%
same,%Inh,TNIK,17%
same,%Inh,TNK1,0%
same,%Inh,TNK2,17%

# Reference: publication PMC5540273 (PLoS ONE, 2017)
